Assay results as given in PubChem BioAssay (NCATS).
Results filed as inconclusive are left out. Calls of active or inactive are those of the source. The call rests on the fitted dose curve; in most records, active means well fitted inhibition curve with a large enough effect; inconclusive means small, poorly fitted or top-dose-only effect, or effect the other way; inactive means flat fitted curve, though single readings scatter.

Molecular target: Ubiquitin carboxyl-terminal hydrolase 2 (Homo sapiens) (UniProt O75604)
Experiment: qHTS Validation Assay for Inhibitors of Ubiquitin-specific Protease USP2a Using CHOP2 as the Reporter (AID 463106)
Conditions: USP2a cleavage of CHOP2 reporter, enzymatic; series mostly up to 38.3 µM; activity, negative = inhibition: at the top concentration
Source text: NIH Molecular Libraries Screening Centers Network [MLSCN]
NIH Chemical Genomics Center [NCGC]
PI Name: Nicholson, Ben. Progenra Inc, Malvern, PA
Homeostasis of cellular proteins is maintained through a combination of synthesis and degradation. The pathway that accounts for the majority of protein degradation is the ubiquitin-proteasomal pathway. Ubiquitin (Ub) is highly conserved in all cells and the generation of a multi-Ub chain typically targets proteins for degradation by the proteasome. However, ubiquitination is highly reversible and dynamic. Deubiquitination, the reverse process, is catalyzed through the action of enzymes referred to as isopeptidases or deubiquitinating enzymes (DUBs). This group of enzymes is collectively responsible for maintaining adequate pools of free ubiquitin and regulating the ubiquitination status of cellular proteins. The class of DUBs referred to as the ubiquitin-specific proteases (USP) family functions endoproteolytically to cleave Ub chains from a wide range of protein substrates. USP2a deubiquitinates fatty acid synthase (FASN) which has recently been identified as an emerging oncology target. To identify inhibitors of USP2a a cell-free assay was employed.
The reporter enzyme chosen is an enterokinase called CHOP2, which is activated when the Ub is cleaved by USP2. The free and now activated reporter can subsequently act on its reporter substrate. […] The assay was developed by Progenra, Inc. and has been licensed for sale by LifeSensors, Inc. as Ub-CHOP2-Reporter-Kit (#PR1101).
NCGC Assay Protocol Summary:
The assay buffer, prepared fresh at the day of the assay, contains 20mM Tris-HCl pH 8.0, 2mM CaCl2, 2mM beta-Mercaptoethanol, 0.05% CHAPS. 3ul of 20nM (10nM final) USP2 core, which is stored on ice, is dispensed into a medium-binding black solid Kalypsys 1,536 well plate using the Kalypsys dispenser. The assay plate is then pinned with 23nL compound with the Kalypsys pintool in columns 5-48. The controls are pinned as follows: column 1 two-fold dilutions of 2M NEM in duplicate; column 2 2M NEM (final concentration 38.2mM); column 3&4 DMSO. The assay plate is incubated at RT for 30min. Subsequently, 1.5uL of 100nM (25nM final) Ub-CHOP2 and 1.5uL of 100nM (25nM final) Reporter Substrate (both stored on ice and protected from light) were dispensed into the plate using the Kalypsys dispenser. Plates were read after 60min RT incubation on a ViewLux (Perkin Elmer) plate reader using the following wavelengths Ex 485nm /Em 531nm.
Data were normalized to the to AC100 inhibition (NEM). Concentration-response curves were fitted to the normalized data and the concentration-response curves were then classified based on curve quality (r2), response magnitude and degree of measured activity. The time zero reading was used to flag fluorescence artifacts.
Keywords: ubiquitination, deubiquitination, proteases, profluorescent, MLSMR, MLPCN, NIH Roadmap, qHTS, NCGC

Chain of Ubiquitin carboxyl-terminal hydrolase 2 (Homo sapiens) (O75604 whole entry, looked up): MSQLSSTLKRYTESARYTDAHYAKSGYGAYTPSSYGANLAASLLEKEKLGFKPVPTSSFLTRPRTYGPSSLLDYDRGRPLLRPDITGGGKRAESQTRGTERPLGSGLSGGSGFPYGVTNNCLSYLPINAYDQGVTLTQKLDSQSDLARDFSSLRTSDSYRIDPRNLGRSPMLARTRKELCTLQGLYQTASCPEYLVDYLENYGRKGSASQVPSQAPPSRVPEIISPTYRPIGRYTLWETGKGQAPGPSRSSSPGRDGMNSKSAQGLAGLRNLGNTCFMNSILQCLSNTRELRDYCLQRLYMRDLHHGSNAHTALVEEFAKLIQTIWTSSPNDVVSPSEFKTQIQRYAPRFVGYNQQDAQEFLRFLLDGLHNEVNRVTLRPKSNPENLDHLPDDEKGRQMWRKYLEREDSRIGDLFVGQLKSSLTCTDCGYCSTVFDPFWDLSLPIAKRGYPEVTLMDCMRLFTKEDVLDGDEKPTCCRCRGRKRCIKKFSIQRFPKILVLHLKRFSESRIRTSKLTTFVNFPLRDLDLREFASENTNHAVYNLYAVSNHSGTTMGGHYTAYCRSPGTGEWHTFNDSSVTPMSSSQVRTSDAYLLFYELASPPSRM

| SMILES | activity, negative = inhibition |
| --- | --- |
| CCCN1CCc2cc(O)cc3c2[C@H]1Cc1ccc(O)c(O)c1-3 | 5.98% (inactive) |
| NNC(N)=O | -0.0456% (inactive) |
| CCCN(CCC)CCc1ccc(O)c(O)c1 | 4.08% (inactive) |
| NCC(O)c1cc(O)c(O)cc1F (stereo not given) | -0.107% (inactive) |
| Cc1sc2ccccc2c1CC1=NCCN1 | 2.3% (inactive) |
| CCCN(CCC)[C@H]1CCc2c(F)ccc(O)c2C1 | -1.58% (inactive) |
| CN1CCc2cc(O)cc3c2[C@H]1Cc1ccc(O)c(O)c1-3 | 3.15% (inactive) |
| CNc1ccc2oc(C[C@H]3O[C@@]4(CC[C@H]3C)O[C@H]([C@H](C)C(=O)c3ccc[nH]3)[C@H](C)C[C@H]4C)nc2c1C(=O)O | -5.61% (inactive) |
| CCCN(CCC)C1Cc2cc(OC)c(OC)cc2C1 | -1.19% (inactive) |
| CCCn1c(=O)c2[nH]c(C3CCCC3)nc2n(CCCOC(=O)c2ccc(S(=O)(=O)F)cc2)c1=O | 0.873% (inactive) |
| CC1(C(=O)O)C2CCC(O2)C1(C)C(=O)O (stereo not given) | 0.766% (inactive) |
| CCN(CCCl)Cc1ccccc1Br | -0.121% (inactive) |
| CC(C)(O)[C@@H]1C2OC(=O)[C@@H]1[C@]1(O)C[C@H]3O[C@]34C(=O)O[C@H]2[C@]14C (tested in a mixture with another compound) | -1.23% (inactive) |
| OC1CCCCC1N1CCC(c2ccccc2)CC1 (stereo not given) | 0.716% (inactive) |
| CCCN(CCC)CCc1c[nH]c2ccc(C(N)=O)cc12 | -2.03% (inactive) |
| O=[N+]([O-])/C=C/c1ccc2c(c1)OCO2 | 2.38% (inactive) |
| CCS(=O)(=O)Nc1cccc(C(=C2CCCCC2)c2cnc[nH]2)c1 | 0.0614% (inactive) |
| CCCCCCCCCCCCCC(=O)O[C@@H]1[C@@H](C)[C@@]2(O)[C@@H](C=C(CO)C[C@@]3(O)C(=O)C(C)=C[C@@H]23)C2C(C)(C)[C@@]21OC(C)=O (stereo not given in full) | -9.37% (inactive) |
| c1ccc2cc(CC3=NCCN3)ccc2c1 | 2.63% (inactive) |
| N#C/C(=C/c1ccc(O)c(O)c1)C(N)=S | -6.15% (inactive) |

| SMILES | activity, negative = inhibition |
| --- | --- |
| C[C@@H]1O[C@@H](O[C@H]2C[C@@H](O)[C@]3(CO)[C@@H]4C(CC[C@]3(O)C2)[C@@]2(O)CC[C@H]([C@@H]3COC(=O)C3)[C@@]2(C)C[C@H]4O)[C@H](O)[C@H](O)[C@H]1O (stereo not given in full) | 5.31% (inactive) |
| C[C@H](N)Cc1cccc(C(F)(F)F)c1 | 1.52% (inactive) |
| O=C1C=CC(=O)C=C1 | -0.244% (inactive) |
| C=CCN1CCc2cccc3c2[C@H]1Cc1ccc(O)c(O)c1-3 | -2.57% (inactive) |
| COc1cc(CC(C)N)c(OC)cc1I (stereo not given) | 1.94% (inactive) |
| COc1ccc2[nH]c3c(c2c1)CCNC3 | -3.87% (inactive) |
| CC(N)c1cccc(Cl)c1Cl (stereo not given) | -0.874% (inactive) |
| CN(N=O)c1cc(O)ccc1O | 0.0899% (inactive) |
| NCCc1c[nH]c2ccc(C(N)=O)cc12 | 1.08% (inactive) |
| CCCN1CCC[C@@H](c2cccc(O)c2)C1 | -1.99% (inactive) |
| CP(=O)(O)C1=CCNCC1 | 4.68% (inactive) |
| COc1ccc2c(c1)c(CCN1CCOCC1)c(C)n2C(=O)c1cccc(Cl)c1Cl | -12.8% (inactive) |
| NC(N)=Nc1ccc2[nH]c3c(c2c1)C[C@@]1(O)[C@H]2Cc4ccc(O)c5c4[C@@]1(CCN2CC1CC1)[C@H]3O5 | -2.58% (inactive) |
| C[N+](C)(C)CC#CCOC(=O)Nc1cccc(Cl)c1 | 2.16% (inactive) |
| C#CCN[C@H](C)Cc1ccccc1 | 2.3% (inactive) |
| CC(C)[C@@]1(NC(=O)[C@@H]2C[C@@H]3c4cccc5[nH]cc(c45)C[C@H]3N(C)C2)O[C@@]2(O)[C@@H]3CCCN3C(=O)[C@H](Cc3ccccc3)N2C1=O | -3.61% (inactive) |
| N[C@@H](Cn1ccc(=O)[nH]c1=O)C(=O)O | 0.0873% (inactive) |
| C[C@H](N)CN1CCc2ccc(Br)cc21 | 2.13% (inactive) |
| C[N+]1(C)CCN(c2ccccc2)CC1 | 0.344% (inactive) |
| CC(=O)OCC1=C(C(=O)O)N2C(=O)[C@@H](NC(=O)CCC[C@@H](N)C(=O)O)[C@H]2SC1 | 1.27% (inactive) |
